Sampled rows, rich in hits. Any-hit rate of the full collection: about 1.7%.
PfHsp40 rescue – rescue of PfHsp40-mediated yeast toxicity. S. cerevisiae expressing PfHsp40, growth rescue, ATP luminescence. growth rescue, % at 12.5 µM. 340,000 tested, 0.68% active; in the data active means growth rescue above about 28%, passing the limit was not always enough; inconclusive means no clear call, values can overlap the other calls;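 further: yeast W303a lacking pdr1 and pdr3 grown in galactose medium; growth measured after three days at 30 °C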
PrPC surface inh – cell surface PrPC inhibition, primary TR-FRET screen; P04156; TR-FRET read-out; inhibition, % at 13.8 µM; 370,000 tested, 0.43% active; in the data active means inhibition above about 24%
PrP UTR inh – suppresses PrP 5' UTR mRNA reporter expression; cell-based PrP 5' UTR mRNA reporter, plate reader; inhibition, % (concentration not given with the values); 340,000 tested, 0.35% active; in the data active means inhibition above about 52%
BJeLR viability – kills HRASV12-expressing BJeLR cells; 300,000 tested, 0.17% active; BJeLR (HRASV12) viability, CellTiter-Glo ATP luminescence, 48 h; inhibition, % (test concentration not listed); in the data active means inhibition above about 50%; inconclusive means no clear call, values can overlap the other calls
SSB-PriA inh – blocks PriA binding to SSB C-terminal tail | AlphaScreen SSBct-PriA binding, biotinylated peptide | inhibition, % at 33 µM | 430,000 tested, 0.6% active; in the data active means inhibition mostly above about 37%, no sharp cut-off; inactive means mostly below about 20%
Y pestis TopoI – blocks Yersinia pestis topoisomerase I activity; Y. pestis Topo-I cleavage product accumulation, plate reader; activity, % at 10 µM; 360,000 tested, 0.064% active; AID 504884; in the data active means activity above about 50%, passing the limit was not always enough; inconclusive means no clear call, values can overlap the other calls
Hits are given with their value; . = inactive; ? = inconclusive; / = no result shown.

SMILES	PfHsp40 rescue	PrPC surface inh	PrP UTR inh	BJeLR viability	SSB-PriA inh	Y pestis TopoI
Cc1cc(C)cc(C(=O)N2CCC3(CC2)NCCc2[nH]cnc23)c1	.	.	.	.	93.7	.
COc1ccc(C=NNc2ncnc3c2[nH]c2ccc(C)cc23)c(OC)c1OC	/	/	/	/	.	/
COc1ccc(NC(=O)/C(Cl)=C(/Cl)S(=O)(=O)Cc2ccc(C)cc2)cn1	343.3	/	.	.	.	.
CCC(OC(=O)c1cc2sccc2n1C)C(=O)NCC1CCCO1 (stereo not given)	.	.	.	/	.	.
CC1(C)Cc2ccccc2C(/C(=N\Nc2cccc(Cl)c2)C(N)=O)=N1	.	.	.	.	/	.
Cc1ccc(S(=O)(=O)/N=C(\N)Nc2nc(C)c3cc(C)ccc3n2)cc1	.	.	.	.	/	58.0
O=C(NN=Cc1ccc(-c2cccc([N+](=O)[O-])c2)o1)c1cccs1	/	/	/	/	.	/
COc1ccc(-c2cc(=O)n(-c3nc4ccccc4[nH]3)[nH]2)cc1	.	.	.	.	40.4	.
Cc1c(/C=N/Nc2nc3ccccc3[nH]2)c2ccccc2n1C	.	.	.	65	.	.
CC(=O)c1ccc(S(=O)(=O)NCCNC(=O)c2ccc(NC(=O)C3CC3)cc2)cc1	/	/	/	/	.	/
Brc1nc(-c2ccccn2)n[nH]1	/	/	/	/	142	/
O=C1CC(c2cccnc2)=NN1c1ccccc1	90.8	.	.	.	.	.
O=S(=O)(NCC1(c2cccs2)CC1)C1CC1	/	/	/	/	.	/
CN(CCCS(=O)(=O)[O-])c1ccc(/C=C/c2ccc3ccccc3[n+]2C)cc1	.	.	.	.	.	.
COc1ccc(-c2cc(-c3ccccc3)nc(SCC(=O)NCc3ccco3)c2C#N)cc1	/	/	/	/	.	/
COc1cccc(/C=N/Nc2ncnc(N)c2[N+](=O)[O-])c1OC	.	/	.	.	/	.
CS(=O)(=O)N1CCN(c2ccc(-c3ccccn3)nn2)CC1	/	/	/	/	77.0	/
O=C(CNC(=O)OCc1ccccc1)NCc1ccnc(-c2ccco2)c1	/	/	/	/	.	/
COc1ccc(C(=O)CC(=O)C(=O)Nc2ccccc2)cc1	57	.	.	.	.	.
O=C(NCCNc1ccc(Nc2ccccn2)nn1)[C@@H]1CCCO1	/	/	/	/	52.0	/
COc1cc(C(=O)Nc2ccc(Nc3ccccc3)cc2)cc(OC)c1OC	.	.	.	.	43.1	.
CN(C)c1ccc(/C=C/c2ccc3ccccc3[n+]2C)cc1	52.6	.	.	.	.	.
O=C(c1c(F)cccc1Cl)N1CCN(S(=O)(=O)c2cc3c4c(c2)CCC(=O)N4CCC3)CC1	/	/	/	/	.	/
CCOC(=O)c1ccc(N2C(=O)CC(N3CCCC(C)C3)C2=O)cc1 (stereo not given)	585	.	.	.	.	.
Cc1cccc(NN=C(C(N)=O)C2=NC(C)(C)Cc3ccccc32)c1	/	/	/	/	56.9	/
SMILES	PfHsp40 rescue	PrPC surface inh	PrP UTR inh	BJeLR viability	SSB-PriA inh	Y pestis TopoI
Cn1ncc2nc(SCc3ccc(F)cc3)n(Cc3ccccc3)c(=O)c21	/	/	/	/	.	/
Cc1sc2ncnc(SCC(=O)Nc3c(C)n(C)n(-c4ccccc4)c3=O)c2c1C	/	/	/	/	84	/
O=[N+]([O-])c1ccc(Sc2nnnn2-c2ccccc2)c(Cl)c1	.	.	.	.	45.1	.
COc1ccc(N(C(=O)CCl)C(C(=O)NC2CCCCC2)c2cccnc2)cc1 (stereo not given)	.	.	.	80.7	.	.
Cc1sc2cc3c(c(C(=O)c4ccccc4)[n+]2c1C)-c1cccc2cccc-3c12	/	.	/	68	.	/
O=C(c1cc(-c2ccccc2)on1)N1CC(N2C(=O)C3CC=CCC3C2=O)C1 (stereo not given)	/	/	/	/	.	/
CCc1cccc(C)c1NC(=S)NCc1ccc2[nH]c(C)cc2c1	.	.	.	.	42.1	.
CCC(=O)Nc1cc2c(C)cc(=O)oc2cc1C	36	.	.	.	.	.
Cn1c(COc2ccc3ccccc3c2)nnc1SCC(=O)OC1CCCCC1	49.0	.	.	.	.	.
